Data reported in ChEMBL document CHEMBL4513146, “CO-ADD screening of Karazin Kharkiv National University (Ukraine) compounds”.
Results with a measured potency or affinity are listed apart.

Key:
[1] = test system: Staphylococcus aureus; conditions: Concentration 32 ug.mL-1;; ASSAY_TEST Inhibition of Bacterial Growth; detection method Absorption (OD600); MEDIA CAMHB; plate type 384well; NBS; CORNING #3640; time 18 hr
[2] = test system: Escherichia coli; conditions: Concentration 32 ug.mL-1;; ASSAY_TEST Inhibition of Bacterial Growth; detection method Absorption (OD600); MEDIA CAMHB; plate type 384well; NBS; CORNING #3640; time 18 hr

With `CCOc1ccc(-n2ccn3c(SCC(=O)c4ccc(OC)cc4)nnc3c2=O)cc1` as the molecule, how does the Inhibition [1] read?
The Inhibition was 15.17%.

What about the Inhibition [2] of the same molecule?
Its Inhibition is -3.52%.

How did the Inhibition [1] turn out when `COC(=O)c1cccc(NC(=O)Cn2nc3c(Oc4ccccc4)nccn3c2=O)c1` was run?
Its Inhibition is 3.03%.

What about the Inhibition [2] of the same molecule?
Its Inhibition is -4.6%.

For `COc1ccc(CNC(=O)CSc2nnc3c4cc(-c5ccc(C)cc5)nn4ccn23)cc1`, which Inhibition [1] is on record?
The Inhibition was 4.45%.

What about the Inhibition [2] of the same molecule?
The Inhibition was -3.09%.

What does the source list for `COc1ccccc1N1CCN(C(=O)Cn2nc3ccc(-c4ccc(C)c(C)c4)nn3c2=O)CC1`?
Inhibition [1]: 13.88%; Inhibition [2]: -0.61%

How did the Inhibition [1] turn out when `Cc1ccc(Oc2nccn3c(=O)n(CC(=O)Nc4ccc(Br)cc4)nc23)cc1` was run?
Its Inhibition is 6.95%.

What about the Inhibition [2] of the same molecule?
The Inhibition was -5.29%.

With `CCOc1ccc(NC(=O)Cn2nc3c(N4CCCC4)nccn3c2=O)cc1` as the molecule, how does the Inhibition [1] read?
The Inhibition was 0.84%.

What about the Inhibition [2] of the same molecule?
Its Inhibition is -1.53%.

What does the source list for `CCCCOc1ccc(-c2cc3c4nnc(SCC(=O)NCc5ccc(C)cc5)n4ccn3n2)cc1`?
Inhibition [1]: 2.78%; Inhibition [2]: -5.47%

`COc1ccc(NC(=O)Cn2nc3c(Oc4cccc(OC)c4)nccn3c2=O)cc1` was tested. Which Inhibition [1] did it give?
The Inhibition was 14.33%.

And the Inhibition [2]?
The Inhibition was -3.37%.

With `Cc1cccc(Oc2nccn3c(=O)n(CC(=O)NCCCc4ccccc4)nc23)c1C` as the molecule, how does the Inhibition [1] read?
Its Inhibition is 9.48%.

And the Inhibition [2]?
Its Inhibition is -1.44%.

`COc1ccc(-n2ccn3c(-c4ccc([N+](=O)[O-])cc4)nnc3c2=O)cc1Cl` was tested. Which Inhibition [1] did it give?
Its Inhibition is 17.28%.

And the Inhibition [2]?
Its Inhibition is 1.52%.

What does the source list for `COc1ccc(-c2nc(CSc3nc4ccccc4n4c(C(C)C)nnc34)c(C)o2)cc1OC`?
Inhibition [1]: -10.5%; Inhibition [2]: 0.54%

How did the Inhibition [1] turn out when `CCCN(C)c1nccn2c(=O)n(CC(=O)Nc3cccc(SC)c3)nc12` was run?
The Inhibition was 12.22%.

What about the Inhibition [2] of the same molecule?
The Inhibition was -2.46%.

Which results are given for `Cc1cccc(Cn2nc3c(=O)n(-c4cccc(Cl)c4C)ccn3c2=O)c1`?
Inhibition [1]: -1.78%; Inhibition [2]: -16.69%

What does the source list for `Cc1ccc(-c2ccc3nnc(CCC(=O)NCc4ccc(C(F)(F)F)cc4)n3n2)cc1C`?
Inhibition [1]: 17.72%; Inhibition [2]: 1.8%

`COc1cccc(CN(c2ccc(C)c(F)c2)S(=O)(=O)c2ccc3nncn3c2)c1` was tested. Which Inhibition [1] did it give?
Its Inhibition is -7.58%.

And the Inhibition [2]?
Its Inhibition is -16.33%.

Which results are given for `CC(C)c1nnc2c(SCC(=O)Nc3ccccc3Br)nc3ccccc3n12`?
Inhibition [1]: 6.58%; Inhibition [2]: -0.85%

For `CCCCn1c(=O)c2sccc2n2c(=O)n(CC(=O)c3ccc(C)cc3C)nc12`, which Inhibition [1] is on record?
Its Inhibition is -3.74%.

What about the Inhibition [2] of the same molecule?
The Inhibition was -4.86%.

With `COc1ccc(NC(=O)Cn2nc3c4cc(-c5ccc(C)c(C)c5)nn4ccn3c2=O)cc1OC` as the molecule, how does the Inhibition [1] read?
Its Inhibition is 7.31%.

What about the Inhibition [2] of the same molecule?
Its Inhibition is -0.24%.

`CCc1ccccc1Sc1nccn2c(=O)n(CC(=O)Nc3ccc(Br)cc3)nc12` was tested. Which Inhibition [1] did it give?
Its Inhibition is -9.89%.

And the Inhibition [2]?
The Inhibition was 1.96%.

With `CCc1ccc(NC(=O)Cn2nc3c(=O)n(-c4ccc(Br)cc4)ccn3c2=O)cc1` as the molecule, how does the Inhibition [1] read?
The Inhibition was -5.7%.

What about the Inhibition [2] of the same molecule?
Its Inhibition is -7.12%.

For `CCCCN(C)c1ccc2nnc(CCc3nc(-c4ccc(OCc5ccccc5)cc4)no3)n2n1`, which Inhibition [1] is on record?
The Inhibition was -12.25%.

What about the Inhibition [2] of the same molecule?
Its Inhibition is -8.06%.

Which Inhibition [1] does the source give for `CCc1nnc2c(S(=O)(=O)N(Cc3cccc(C)c3)c3cccc(Cl)c3)cccn12` here?
Its Inhibition is 2.53%.

What about the Inhibition [2] of the same molecule?
The Inhibition was -7.38%.

What does the source list for `O=C(Cn1nc2ccc(SCc3ccc(Cl)cc3)nn2c1=O)Nc1ccc2c(c1)OCO2`?
Inhibition [1]: 9.4%; Inhibition [2]: -2.43%

For `O=C(Cn1nc2c(N3CCOCC3)nccn2c1=O)N1CCN(c2ccccc2F)CC1`, which Inhibition [1] is on record?
The Inhibition was 14.68%.

What about the Inhibition [2] of the same molecule?
The Inhibition was 2.59%.

What does the source list for `O=c1c2nn(Cc3ccccc3F)c(=O)n2ccn1-c1ccccc1`?
Inhibition [1]: 4.1%; Inhibition [2]: -4.13%

Which results are given for `CCCn1c(=O)c2sccc2n2c(=O)n(CC(=O)c3ccccc3)nc12`?
Inhibition [1]: 3.8%; Inhibition [2]: 2.71%

`CCCN(C)c1nccn2c(=O)n(CC(=O)Nc3cccc(Br)c3)nc12` was tested. Which Inhibition [1] did it give?
The Inhibition was 10.78%.

And the Inhibition [2]?
Its Inhibition is -4.19%.

`COc1ccc(-c2cc3c4nnc(SCC(=O)Nc5ccc(C#N)cc5)n4ccn3n2)cc1` was tested. Which Inhibition [1] did it give?
Its Inhibition is -3.8%.

What about the Inhibition [2] of the same molecule?
Its Inhibition is -6.47%.

Which results are given for `CCOc1ccc(NC(=O)Cn2nc3c4cc(-c5ccc(Cl)cc5)nn4ccn3c2=O)cc1`?
Inhibition [1]: 0.29%; Inhibition [2]: -4.33%

`O=C(CCc1nnc2c3cc(-c4ccc(F)cc4)nn3ccn12)NCc1ccccc1Cl` was tested. Which Inhibition [1] did it give?
The Inhibition was -0.61%.

And the Inhibition [2]?
The Inhibition was -10.24%.

How did the Inhibition [1] turn out when `Cc1cccc(Oc2nccn3c(=O)n(CC(=O)Nc4cccc(C(F)(F)F)c4)nc23)c1C` was run?
The Inhibition was 4.71%.

And the Inhibition [2]?
The Inhibition was -4.64%.

How did the Inhibition [1] turn out when `COc1ccccc1-n1ccn2c(SCc3cc(C)ccc3C)nnc2c1=O` was run?
The Inhibition was 12.05%.

What about the Inhibition [2] of the same molecule?
The Inhibition was -5.03%.

Which Inhibition [1] does the source give for `Cc1cccc(NC(=O)Cn2nc3ccc(-c4ccccc4)nn3c2=O)c1` here?
The Inhibition was 1.55%.

What about the Inhibition [2] of the same molecule?
The Inhibition was -5.19%.
